Assay results taken from PubChem BioAssay (EPA / NIEHS).
Active and inactive are the calls of the source. How the source made its calls: active means hit-call score of the fitted dose curve at least 0.9, where 1 is the maximum; inactive means score below 0.9.

Legend:
[1] = ATG_CRE_CIS: Attagene CIS-FACTORIAL HepG2 Assay for human cAMP Responsive Element (CRE) binding protein 3 (AID 2282926); conditions: HepG2 CRE cis-reporter, Attagene multiplexed mRNA; actives raise or lower the signal
Summary of the method: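 Assay format: transient reporter transfection of HepG2, 24 h treatment, total RNA isolation with DNase I step. Reporter abundance read by fluorescence after PCR and capillary separation; DMSO-normalised gain or loss fitting.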

[2] = target: CCAAT/enhancer-binding protein beta (Homo sapiens) (UniProt P17676); experiment: ATG_C_EBP_CIS: Attagene CIS-FACTORIAL HepG2 Assay for human CCAAT/Enhancer Binding Protein (C/EBP) beta (AID 2282927); conditions: HepG2 Attagene cis-factorial transcription factor reporter; actives raise or lower the signal
Sequence of CCAAT/enhancer-binding protein beta (Homo sapiens) (P17676 whole entry, looked up, the tested form may be a part): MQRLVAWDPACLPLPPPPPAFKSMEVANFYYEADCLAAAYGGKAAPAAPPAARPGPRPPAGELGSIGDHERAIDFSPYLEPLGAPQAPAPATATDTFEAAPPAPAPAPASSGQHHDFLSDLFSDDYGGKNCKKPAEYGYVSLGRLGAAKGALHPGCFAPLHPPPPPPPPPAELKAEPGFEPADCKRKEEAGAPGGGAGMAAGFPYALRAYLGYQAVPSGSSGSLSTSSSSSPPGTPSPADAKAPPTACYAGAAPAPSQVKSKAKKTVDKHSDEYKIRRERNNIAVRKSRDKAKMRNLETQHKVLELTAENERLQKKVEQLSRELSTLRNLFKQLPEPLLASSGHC
Summary of the method: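 Endogenous C/EBPb-driven reporter transcripts measured in transfected human HepG2 cells at 24 h via RT-PCR and capillary electrophoresis of labelled fragments. Activity fitted in both directions relative to DMSO baseline.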

[3] = ATG_CMV_CIS: Attagene CIS-FACTORIAL HepG2 Assay for human CMV (Internal Marker) (AID 2282928); conditions: HepG2 CMV promoter reporter, transcription factor profiling; actives raise or lower the signal;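 further: endpoint acts as a background internal control marker rather than a target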
Summary of the method: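 24 h chemical treatment, HepG2 with transient multi-reporter transfection; RNA → oligo(dT) RT → PCR → 6-FAM extension → HpaI digest → CE fluorescence. Bidirectional fit, DMSO negative control.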

[4] = ATG_DR4_LXR_CIS: Attagene CIS-FACTORIAL HepG2 Assay for human Liver X Receptor (LXR), DR4 submotif (AID 2282929); conditions: HepG2 Attagene DR4 cis-reporter, mRNA transcription; actives raise or lower the signal
Summary of the method: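 DR4 cis-reporter in HepG2, 24 h exposure. Detection: RT-PCR, 6-FAM labelling, CE fragment analysis. Endpoint fitted bidirectionally, DMSO = baseline.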

[5] = ATG_AP_2_CIS: Attagene CIS-FACTORIAL HepG2 Assay for human Activator Protein 2 (AP-2) (AID 2282932); conditions: HepG2 AP-2 cis-reporter, Attagene transcription factor profiling; actives raise or lower the signal
Summary of the method: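 Endogenous transcription factor activity is reported through transfected multiplex reporter constructs in HepG2, after 24 h of compound exposure. Transcripts were quantified by RT-PCR and capillary electrophoresis of fluorescent fragments. Bidirectional fit against DMSO.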

[6] = ATG_E_Box_CIS: Attagene CIS-FACTORIAL HepG2 Assay for human Enhancer Box (E-box) (AID 2282936); conditions: HepG2 E-box cis-reporter transcription, actives raise or lower the signal
Summary of the method: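 E-box-driven reporter transcripts measured in transiently transfected HepG2 after 24 h exposure: RNA reverse-transcribed, PCR-amplified, fluorescently labelled, digested and resolved by capillary electrophoresis. Gain or loss relative to DMSO.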

[7] = ATG_EGR_CIS: Attagene CIS-FACTORIAL HepG2 Assay for human Early Growth Response 1 (EGR1) (AID 2282938); conditions: HepG2 Attagene CIS-FACTORIAL EGR reporter mRNA; actives raise or lower the signal
Summary of the method: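 Endpoint derived by bidirectional fitting versus DMSO vehicle. Method: cis-promoter reporter units transfected into HepG2, 24 h dosing, RNA isolation, RT-PCR with 6-FAM primer extension and HpaI digestion, then capillary electrophoresis fluorescence detection.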

[8] = ATG_M_19_CIS: Attagene CIS-FACTORIAL HepG2 Assay for M19 Transcription Factor (Internal Marker) (AID 2282939); conditions: HepG2 Attagene CIS-FACTORIAL M19 internal marker reporter; actives raise or lower the signal
Summary of the method: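 Chemical-treated HepG2 (24 h) with MRTU constructs; reporter transcripts detected by fluorescent RT-PCR fragment analysis on capillary electrophoresis. Internal background marker, DMSO as baseline.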

[9] = ATG_Ets_CIS: Attagene CIS-FACTORIAL HepG2 Assay for human Erythroblast Transformation Specific (ETS) (AID 2282941); conditions: HepG2 ETS cis-reporter transcription, actives raise or lower the signal
Summary of the method: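 Cis-regulated reporter mRNA induction in HepG2 (transient transfection), 24 h exposure, RT-PCR plus capillary electrophoresis detection; DMSO serves as negative control and baseline.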

[10] = target: Hepatocyte nuclear factor 3-beta (Homo sapiens) (UniProt Q9Y261); experiment: ATG_FoxA2_CIS: Attagene CIS-FACTORIAL HepG2 Assay for human Forkhead box A2 (FOXA2) (AID 2282942); conditions: HepG2 cis-reporter transcription factor activity, 24 h; actives raise or lower the signal
Sequence of Hepatocyte nuclear factor 3-beta (Homo sapiens) (Q9Y261 whole entry, looked up): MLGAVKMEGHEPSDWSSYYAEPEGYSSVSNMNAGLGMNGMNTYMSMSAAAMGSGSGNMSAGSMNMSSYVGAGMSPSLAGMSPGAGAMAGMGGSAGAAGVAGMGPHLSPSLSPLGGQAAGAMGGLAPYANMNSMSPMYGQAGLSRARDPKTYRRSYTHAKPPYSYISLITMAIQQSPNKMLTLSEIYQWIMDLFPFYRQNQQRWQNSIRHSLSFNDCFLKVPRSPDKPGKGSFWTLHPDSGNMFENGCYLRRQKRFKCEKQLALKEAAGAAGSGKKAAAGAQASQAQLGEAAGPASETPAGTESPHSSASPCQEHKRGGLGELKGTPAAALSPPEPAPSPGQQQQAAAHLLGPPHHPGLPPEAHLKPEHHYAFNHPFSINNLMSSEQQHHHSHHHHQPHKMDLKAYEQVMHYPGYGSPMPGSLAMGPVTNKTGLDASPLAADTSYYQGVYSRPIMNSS
Summary of the method: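 Measured: reporter mRNA induction or loss in HepG2 transiently carrying multiple cis-regulated reporter units, 24 h after dosing. Quantified by RT-PCR plus capillary electrophoresis, normalised to DMSO.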

[11] = ATG_FoxO_CIS: Attagene CIS-FACTORIAL HepG2 Assay for human Forkhead box O (FoxO) (AID 2282943); conditions: HepG2 Attagene cis-reporter, FoxO element, mRNA; actives raise or lower the signal
Summary of the method: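 Endogenous transcription factor activity read from multiplexed cis-promoter reporter transcripts in transiently transfected HepG2, 24 h after dosing. Reporter RNA measured via RT-PCR plus capillary electrophoresis of FAM-labeled products; gain or loss relative to DMSO.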

[12] = ATG_GATA_CIS: Attagene CIS-FACTORIAL HepG2 Assay for human GATA Binding Protein (AID 2282944); conditions: HepG2 GATA cis-element reporter, Attagene multiplex mRNA; actives raise or lower the signal
Summary of the method: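 Transfected cis-reporter HepG2 cells were treated with chemicals for 24 hours. Total RNA was then converted to cDNA, amplified with reporter-specific primers and analysed by fluorescent capillary electrophoresis, using DMSO-treated wells as baseline.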

[13] = ATG_M_32_CIS: Attagene CIS-FACTORIAL HepG2 Assay for M32 Transcription Factor (Internal Marker) (AID 2282949); conditions: HepG2 Attagene cis-factorial M32 reporter, mRNA; actives raise or lower the signal;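 further: background control marker of the multiplexed CIS panel rather than a real target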
Summary of the method: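 HepG2 transfectants (cis-regulated reporter transcription units) dosed 24 h. Reporter mRNA by RT-PCR plus CE, analysed as gain or loss relative to DMSO.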

[14] = ATG_M_06_CIS: Attagene CIS-FACTORIAL HepG2 Assay for M06 Transcription Factor (Internal Marker) (AID 2282950); conditions: HepG2 Attagene CIS-FACTORIAL M06 internal marker reporter; actives raise or lower the signal
Summary of the method: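 Cells (HepG2, transiently carrying cis-driven reporter units) receive chemical for 24 h before RNA isolation. Reporter cDNA is PCR-amplified, FAM-labelled by primer extension, HpaI-digested and sized on a capillary analyser.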

[15] = ATG_PXRE_CIS: Attagene CIS-FACTORIAL HepG2 Assay for human Pregnane X Receptor Element (PXRE) (AID 2282957); conditions: HepG2 Attagene CIS-FACTORIAL PXRE reporter, mRNA; actives raise or lower the signal
Summary of the method: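 Using HepG2 transfected with multiple reporter transcription units, endogenous factor-driven transcription was scored as reporter mRNA after 24 h exposure.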

[16] = ATG_Sox_CIS: Attagene CIS-FACTORIAL HepG2 Assay for human SRY-box transcription factor (SOX) (AID 2282960); conditions: HepG2 Attagene cis-factorial SOX reporter, mRNA; actives raise or lower the signal
Summary of the method: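 Gain- or loss-of-signal endpoint, fitted bidirectionally with DMSO as negative control. Based on reporter mRNA from transfected HepG2 cells harvested 24 h post-treatment and quantified via RT-PCR and capillary electrophoresis.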

[17] = target: Transcription factor Sp1 (Homo sapiens) (UniProt P08047); experiment: ATG_Sp1_CIS: Attagene CIS-FACTORIAL HepG2 Assay for human Specificity Protein 1 (Sp1) (AID 2282961); conditions: HepG2 Sp1 cis-reporter transcription, actives raise or lower the signal
Sequence of Transcription factor Sp1 (Homo sapiens) (P08047 whole entry, looked up, the tested form may be a part): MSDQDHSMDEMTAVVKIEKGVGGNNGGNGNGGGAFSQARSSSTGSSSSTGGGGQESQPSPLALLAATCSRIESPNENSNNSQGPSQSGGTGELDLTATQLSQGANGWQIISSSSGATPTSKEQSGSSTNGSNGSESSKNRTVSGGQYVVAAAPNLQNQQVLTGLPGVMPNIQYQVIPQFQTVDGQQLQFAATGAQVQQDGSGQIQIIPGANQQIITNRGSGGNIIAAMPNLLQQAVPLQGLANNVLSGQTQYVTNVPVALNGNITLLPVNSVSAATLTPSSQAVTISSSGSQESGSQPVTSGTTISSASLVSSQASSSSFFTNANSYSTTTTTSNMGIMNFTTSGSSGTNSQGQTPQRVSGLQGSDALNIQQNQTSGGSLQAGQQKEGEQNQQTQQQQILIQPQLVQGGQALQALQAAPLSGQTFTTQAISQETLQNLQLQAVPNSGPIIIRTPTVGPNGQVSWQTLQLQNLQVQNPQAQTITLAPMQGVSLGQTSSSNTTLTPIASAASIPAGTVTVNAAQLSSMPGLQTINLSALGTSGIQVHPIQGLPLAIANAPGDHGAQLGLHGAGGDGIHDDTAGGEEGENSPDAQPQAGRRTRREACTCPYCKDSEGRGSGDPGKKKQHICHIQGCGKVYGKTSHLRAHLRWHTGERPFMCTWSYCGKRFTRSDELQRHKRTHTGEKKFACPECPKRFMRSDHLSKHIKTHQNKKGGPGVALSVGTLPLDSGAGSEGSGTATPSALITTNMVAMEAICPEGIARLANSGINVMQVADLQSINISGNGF
Summary of the method: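 Endpoint reflects endogenous Sp1 transcriptional activity, not an exogenous fusion protein: HepG2 cells with transfected cis-regulated reporters, 24 h dosing, RT-PCR/capillary electrophoresis mRNA read-out, DMSO-normalised bidirectional fit.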

[18] = ATG_SREBP_CIS: Attagene CIS-FACTORIAL HepG2 Assay for human Sterol Regulatory Element Binding (SREBP) (AID 2282962); conditions: HepG2 Attagene cis-factorial SREBP reporter, mRNA; actives raise or lower the signal
Summary of the method: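 Endogenous factor activity is measured in HepG2 through multiplexed reporter units under cis-element control. Following a 24 h incubation, reporter transcripts are reverse-transcribed, PCR-amplified and sized by capillary electrophoresis; activity is fitted in both directions relative to DMSO.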

[19] = target: Signal transducer and activator of transcription 3 (Homo sapiens) (UniProt P40763); experiment: ATG_STAT3_CIS: Attagene CIS-FACTORIAL HepG2 Assay for human Signal Transducer and Activator of Transcription 3 (STAT3) (AID 2282963); conditions: HepG2, Attagene cis-factorial STAT3 reporter transcription; actives raise or lower the signal
Sequence of Signal transducer and activator of transcription 3 (Homo sapiens) (P40763 whole entry, looked up): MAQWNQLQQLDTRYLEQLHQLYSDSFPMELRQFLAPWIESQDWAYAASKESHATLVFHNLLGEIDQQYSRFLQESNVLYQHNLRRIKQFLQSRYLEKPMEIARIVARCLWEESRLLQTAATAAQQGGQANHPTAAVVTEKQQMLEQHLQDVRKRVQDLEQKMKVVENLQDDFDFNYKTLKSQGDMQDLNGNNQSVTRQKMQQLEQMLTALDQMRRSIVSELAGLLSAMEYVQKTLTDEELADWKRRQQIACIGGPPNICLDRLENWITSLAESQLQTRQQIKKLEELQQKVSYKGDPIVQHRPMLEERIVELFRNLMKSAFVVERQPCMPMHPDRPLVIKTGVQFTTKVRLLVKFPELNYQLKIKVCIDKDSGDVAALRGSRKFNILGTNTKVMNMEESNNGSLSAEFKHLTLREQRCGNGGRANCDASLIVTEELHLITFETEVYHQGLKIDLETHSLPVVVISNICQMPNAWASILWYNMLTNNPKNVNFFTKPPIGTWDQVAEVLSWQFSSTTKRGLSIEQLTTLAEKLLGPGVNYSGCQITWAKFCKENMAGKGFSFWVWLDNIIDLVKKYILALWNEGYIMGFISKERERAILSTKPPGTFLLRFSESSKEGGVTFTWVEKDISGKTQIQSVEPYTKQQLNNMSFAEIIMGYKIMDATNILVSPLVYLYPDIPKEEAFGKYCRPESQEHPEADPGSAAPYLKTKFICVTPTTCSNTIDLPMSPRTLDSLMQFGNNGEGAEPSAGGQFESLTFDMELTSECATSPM
Summary of the method: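 Readout is reporter transcript quantified by RT-PCR and capillary electrophoresis, with 6-FAM primer extension and HpaI digestion. Total RNA is taken 24 h after dosing transiently transfected HepG2 carrying cis-regulated reporter units. Bidirectional fit against DMSO.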

[20] = ATG_TA_CIS: Attagene CIS-FACTORIAL HepG2 Assay for human TA Basal Promoter (AID 2282964); conditions: HepG2 Attagene CIS-factorial TA basal promoter reporter; actives raise or lower the signal
Summary of the method: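 Background internal-marker endpoint from a 52-component HepG2 cis-reporter panel. Cells treated 24 h; reporter transcripts quantified via RT-PCR and CE fluorescence against DMSO baseline.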

Measured: AC50

CC1CCCC1.[C-]#[O+].[C-]#[O+].[C-]#[O+].[Mn]
active: [6] 16.8 µM
inactive: all other assays above

O=[N+]([O-])c1cc([N+](=O)[O-])c2ccccc2c1
active: [3] 23.5 µM | [6] 10.5 µM | [15] 8.8 µM
inactive: all other assays above

O=c1c2ccccc2c(=O)c2c1cc(Cl)c1[nH]c3c([nH]c12)c(Cl)cc1c(=O)c2ccccc2c(=O)c13
active: [15] 11.2 µM
inactive: all other assays above

O=C(CCl)c1ccccc1
active: [1] 8.31 µM | [4] 21.1 µM | [5] 18.9 µM | [6] 16.2 µM
inactive: all other assays above

C[N+](=O)[O-]
inactive: all assays above

O=S(=O)(c1ccccc1)c1ccccc1
active: [15] 20.1 µM
inactive: all other assays above
